Key:
Test in all cases: luciferase reporter transactivation, fold of solvent control; higher = stronger receptor activation
Details in all cases: HEK293T, exposure time: 24 h
CAR LBD (GAL4 fusion) = system: CAR LBD (GAL4 fusion)
Procedure, shortened: (§1)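 Transactivation values are firefly/Renilla luciferase ratios expressed as fold of solvent control and averaged over biological replicates. HEK293T cells (2 × 10^4 cells/well, 96-well plates) grown in DMEM with 10% FBS at 37 °C and 5% CO2 were transfected transiently with TransIT-LT1. Each well carried a GAL4 fusion of a single human nuclear receptor ligand-binding domain, a GAL4-(UAS)5-TK firefly luciferase reporter and a Renilla luciferase plasmid. Exposure to compound lasted 24 h, at 1 to 500 µM in DMEM with 0.5% DMSO.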

[1] = system: LXRalpha LBD (GAL4 fusion)
Procedure, shortened: as §1

[2] = system: PPARdelta LBD (GAL4 fusion)
Procedure, shortened: as §1

PXR LBD (GAL4 fusion) = PXR LBD (GAL4 fusion) (UniProt O75469)
PXR LBD (GAL4 fusion), sequence (O75469 whole entry, looked up, the tested form may be a part): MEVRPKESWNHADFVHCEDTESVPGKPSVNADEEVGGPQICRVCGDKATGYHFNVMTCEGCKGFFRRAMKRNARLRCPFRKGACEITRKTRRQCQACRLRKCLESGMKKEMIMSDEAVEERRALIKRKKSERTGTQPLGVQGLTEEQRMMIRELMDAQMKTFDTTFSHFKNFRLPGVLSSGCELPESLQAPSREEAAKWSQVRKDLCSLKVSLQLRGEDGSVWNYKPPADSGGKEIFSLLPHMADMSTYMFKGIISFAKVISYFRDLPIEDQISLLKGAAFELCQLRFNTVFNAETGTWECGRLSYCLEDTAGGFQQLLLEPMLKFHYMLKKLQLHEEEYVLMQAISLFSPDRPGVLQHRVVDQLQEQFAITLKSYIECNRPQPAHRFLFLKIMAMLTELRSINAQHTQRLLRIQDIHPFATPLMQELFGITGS
Procedure, shortened: as §1

RARalpha (GAL4 fusion) = system: RARalpha (GAL4 fusion)
Procedure, shortened: as §1

O=C(O)C(F)(F)C(F)(F)F [perfluoropropanoic acid]
luciferase reporter transactivation (CAR LBD (GAL4 fusion); concentration: 1 µM): 0.94 | luciferase reporter transactivation (CAR LBD (GAL4 fusion); concentration: 5 µM): 0.855 | luciferase reporter transactivation (CAR LBD (GAL4 fusion); concentration: 10 µM): 0.923 | luciferase reporter transactivation (CAR LBD (GAL4 fusion); concentration: 25 µM): 0.983 | luciferase reporter transactivation (CAR LBD (GAL4 fusion); concentration: 50 µM): 1.12 | luciferase reporter transactivation (CAR LBD (GAL4 fusion); concentration: 100 µM): 1.11 | luciferase reporter transactivation (CAR LBD (GAL4 fusion); concentration: 250 µM): 1.15 | luciferase reporter transactivation (CAR LBD (GAL4 fusion); concentration: 500 µM): 1.31 | luciferase reporter transactivation ([1]; concentration: 1 µM): 0.9 | luciferase reporter transactivation ([1]; concentration: 5 µM): 0.907 | luciferase reporter transactivation ([1]; concentration: 10 µM): 0.949 | luciferase reporter transactivation ([1]; concentration: 25 µM): 0.933 | luciferase reporter transactivation ([1]; concentration: 50 µM): 1 | luciferase reporter transactivation ([1]; concentration: 100 µM): 0.953 | luciferase reporter transactivation ([1]; concentration: 250 µM): 0.94 | luciferase reporter transactivation ([1]; concentration: 500 µM): 0.97 | luciferase reporter transactivation ([2]; concentration: 1 µM): 0.959 | luciferase reporter transactivation ([2]; concentration: 5 µM): 1.14 | luciferase reporter transactivation ([2]; concentration: 10 µM): 1.27 | luciferase reporter transactivation ([2]; concentration: 25 µM): 1.2 | luciferase reporter transactivation ([2]; concentration: 50 µM): 1.26 | luciferase reporter transactivation ([2]; concentration: 100 µM): 1.21 | luciferase reporter transactivation ([2]; concentration: 250 µM): 1.22 | luciferase reporter transactivation ([2]; concentration: 500 µM): 1.31 | luciferase reporter transactivation (PXR LBD (GAL4 fusion); concentration: 1 µM): 0.362 | luciferase reporter transactivation (PXR LBD (GAL4 fusion); concentration: 5 µM): 0.532 | luciferase reporter transactivation (PXR LBD (GAL4 fusion); concentration: 10 µM): 0.495 | luciferase reporter transactivation (PXR LBD (GAL4 fusion); concentration: 25 µM): 0.632 | luciferase reporter transactivation (PXR LBD (GAL4 fusion); concentration: 50 µM): 0.626 | luciferase reporter transactivation (PXR LBD (GAL4 fusion); concentration: 100 µM): 0.695 | luciferase reporter transactivation (PXR LBD (GAL4 fusion); concentration: 250 µM): 0.601 | luciferase reporter transactivation (PXR LBD (GAL4 fusion); concentration: 500 µM): 0.727 | luciferase reporter transactivation (RARalpha (GAL4 fusion); concentration: 1 µM): 0.332 | luciferase reporter transactivation (RARalpha (GAL4 fusion); concentration: 5 µM): 0.321 | luciferase reporter transactivation (RARalpha (GAL4 fusion); concentration: 10 µM): 0.367 | luciferase reporter transactivation (RARalpha (GAL4 fusion); concentration: 25 µM): 0.387 | luciferase reporter transactivation (RARalpha (GAL4 fusion); concentration: 50 µM): 0.632 | luciferase reporter transactivation (RARalpha (GAL4 fusion); concentration: 100 µM): 0.652 | luciferase reporter transactivation (RARalpha (GAL4 fusion); concentration: 250 µM): 0.977 | luciferase reporter transactivation (RARalpha (GAL4 fusion); concentration: 500 µM): 0.946

NS(=O)(=O)C(F)(F)C(F)(F)C(F)(F)C(F)(F)C(F)(F)C(F)(F)C(F)(F)C(F)(F)F [perfluorooctane sulfonamide]
luciferase reporter transactivation (CAR LBD (GAL4 fusion); concentration: 1 µM): 1.08 | luciferase reporter transactivation (CAR LBD (GAL4 fusion); concentration: 2.5 µM): 1.29 | luciferase reporter transactivation (CAR LBD (GAL4 fusion); concentration: 5 µM): 1.18 | luciferase reporter transactivation (CAR LBD (GAL4 fusion); concentration: 10 µM): 1.06 | luciferase reporter transactivation (CAR LBD (GAL4 fusion); concentration: 100 µM): 0.995 | luciferase reporter transactivation ([1]; concentration: 1 µM): 1.05 | luciferase reporter transactivation ([1]; concentration: 2.5 µM): 0.997 | luciferase reporter transactivation ([1]; concentration: 5 µM): 1.08 | luciferase reporter transactivation ([1]; concentration: 10 µM): 1.03 | luciferase reporter transactivation ([1]; concentration: 100 µM): 1.09 | luciferase reporter transactivation ([2]; concentration: 1 µM): 1.15 | luciferase reporter transactivation ([2]; concentration: 2.5 µM): 1.03 | luciferase reporter transactivation ([2]; concentration: 5 µM): 0.974 | luciferase reporter transactivation ([2]; concentration: 10 µM): 0.826 | luciferase reporter transactivation ([2]; concentration: 100 µM): 0.935 | luciferase reporter transactivation (PXR LBD (GAL4 fusion); concentration: 1 µM): 0.779 | luciferase reporter transactivation (PXR LBD (GAL4 fusion); concentration: 2.5 µM): 0.819 | luciferase reporter transactivation (PXR LBD (GAL4 fusion); concentration: 5 µM): 0.699 | luciferase reporter transactivation (PXR LBD (GAL4 fusion); concentration: 10 µM): 0.703 | luciferase reporter transactivation (PXR LBD (GAL4 fusion); concentration: 100 µM): 0.74 | luciferase reporter transactivation (RARalpha (GAL4 fusion); concentration: 1 µM): 1.02 | luciferase reporter transactivation (RARalpha (GAL4 fusion); concentration: 2.5 µM): 0.969 | luciferase reporter transactivation (RARalpha (GAL4 fusion); concentration: 5 µM): 1.32 | luciferase reporter transactivation (RARalpha (GAL4 fusion); concentration: 10 µM): 1.47 | luciferase reporter transactivation (RARalpha (GAL4 fusion); concentration: 100 µM): 1.71
